Source: the supplement of paper PMC10849652
Of roughly 7,900 targets only a part is listed; those with a hit were picked by preference. About 0.6% of all pairs of compound and target were hits.

Tests used:
Assay in all cases: log2 fold change, soluble protein after heating vs DMSO (PISA); higher = thermal stabilisation; K562 cells, 10 uM, 30 min; active = over 0.2 and 3.5 SD of the protein, either way, in both replicates (recomputed)
crizotinib = compound: C[C@@H](Oc1cc(-c2cnn(C3CCNCC3)c2)cnc1N)c1c(Cl)ccc(F)c1Cl [crizotinib]
In short: (§1)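 Aliquots of K562 cells (2×10^6 cells/mL) treated with 10 μM compound for 30 min were heated for 3 min over 48°C-58°C. After pooling and extraction in PBS with 0.5% NP-40 at 4°C, soluble protein from a 21,000xg, 90 min spin was quantified by TMTpro 16plex LC-MS/MS with channel sums equalised. Thermal stability is expressed against control samples, from duplicates, as a log2 fold change.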

tozasertib = compound: Cc1cc(Nc2cc(N3CCN(C)CC3)nc(Sc3ccc(NC(=O)C4CC4)cc3)n2)n[nH]1 [tozasertib]
In short: as §1

doramapimod = compound: Cc1ccc(-n2nc(C(C)(C)C)cc2NC(=O)Nc2ccc(OCCN3CCOCC3)c3ccccc23)cc1 [doramapimod]
In short: as §1

[1] = compound: CS(=O)(=O)c1ccc(-c2cnc(N)c(C(=O)Nc3ccccc3)n2)cc1
In short: as §1

[2] = compound: C[C@@H]1COCCN1C2=NC(=NC(=C2)C3(CC3)S(=O)(=O)C)C4=C5C=CNC5=CC=C4
In short: as §1

[3] = compound: C[C@H](C1=CC=C(C=C1)C(=O)NC2=C3C=CNC3=NC=C2)N
In short: as §1

duvelisib = compound: C[C@H](Nc1ncnc2nc[nH]c12)c1cc2cccc(Cl)c2c(=O)n1-c1ccccc1 [duvelisib]
In short: as §1

[4] = compound: Cc1cc(SCc2sc(-c3ccc(C(F)(F)F)cc3)nc2C)ccc1OCC(=O)O
In short: as §1

ispinesib = compound: Cc1ccc(C(=O)N(CCCN)[C@@H](c2nc3cc(Cl)ccc3c(=O)n2Cc2ccccc2)C(C)C)cc1 [ispinesib]
In short: as §1

gandotinib = compound: Cc1cc(Nc2cc(CN3CCOCC3)c3nc(C)c(Cc4ccc(Cl)cc4F)n3n2)n[nH]1 [gandotinib]
In short: as §1

Measured: log2 fold change

PSMD8 (UniProt K7ERW6)
inactive: crizotinib -0.021 | tozasertib -0.231 | doramapimod 0.066

PEX5 isoform 4 (UniProt P50542)
inactive: [1] -0.091 | [2] -0.016 | [3] 0.15 | duvelisib -0.379 | tozasertib -0.013 | [4] -0.047 | ispinesib -0.078

PHLDB1 isoform 2 (UniProt Q86UU1)
Sequence of UniProt Q86UU1 (Q86UU1 whole entry, looked up): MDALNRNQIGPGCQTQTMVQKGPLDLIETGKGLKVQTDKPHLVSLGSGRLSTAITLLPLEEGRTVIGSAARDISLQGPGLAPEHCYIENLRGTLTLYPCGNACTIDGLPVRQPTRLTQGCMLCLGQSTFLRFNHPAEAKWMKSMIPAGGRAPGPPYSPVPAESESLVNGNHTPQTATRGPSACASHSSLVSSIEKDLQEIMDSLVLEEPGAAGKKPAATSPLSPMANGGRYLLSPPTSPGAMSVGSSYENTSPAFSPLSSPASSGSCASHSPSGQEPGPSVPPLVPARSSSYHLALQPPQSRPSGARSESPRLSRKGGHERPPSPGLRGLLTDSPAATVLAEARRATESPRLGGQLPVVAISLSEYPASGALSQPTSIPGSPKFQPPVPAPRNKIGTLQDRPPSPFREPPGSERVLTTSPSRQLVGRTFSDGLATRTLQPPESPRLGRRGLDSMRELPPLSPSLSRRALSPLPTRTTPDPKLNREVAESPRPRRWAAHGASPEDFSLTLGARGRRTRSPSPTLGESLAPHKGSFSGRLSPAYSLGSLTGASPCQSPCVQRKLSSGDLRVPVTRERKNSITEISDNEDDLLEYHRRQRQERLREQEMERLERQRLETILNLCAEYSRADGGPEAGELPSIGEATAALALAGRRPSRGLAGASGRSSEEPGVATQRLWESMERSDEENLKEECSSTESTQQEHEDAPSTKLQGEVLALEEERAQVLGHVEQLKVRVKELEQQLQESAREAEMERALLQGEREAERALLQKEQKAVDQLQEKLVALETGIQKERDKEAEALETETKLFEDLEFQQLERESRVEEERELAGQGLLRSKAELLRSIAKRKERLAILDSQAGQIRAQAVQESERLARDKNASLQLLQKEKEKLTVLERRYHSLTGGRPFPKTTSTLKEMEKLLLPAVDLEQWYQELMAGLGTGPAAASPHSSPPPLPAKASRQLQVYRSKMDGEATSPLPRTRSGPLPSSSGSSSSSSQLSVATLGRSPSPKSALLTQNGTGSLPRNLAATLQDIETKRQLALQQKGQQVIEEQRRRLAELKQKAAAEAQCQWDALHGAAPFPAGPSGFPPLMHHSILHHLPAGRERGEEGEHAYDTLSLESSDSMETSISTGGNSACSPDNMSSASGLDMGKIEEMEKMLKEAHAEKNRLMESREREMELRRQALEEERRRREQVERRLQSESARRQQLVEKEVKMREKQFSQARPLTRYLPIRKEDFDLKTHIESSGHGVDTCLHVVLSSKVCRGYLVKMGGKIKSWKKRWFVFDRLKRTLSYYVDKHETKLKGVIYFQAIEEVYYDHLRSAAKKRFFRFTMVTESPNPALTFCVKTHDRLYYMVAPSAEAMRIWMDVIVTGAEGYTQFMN
active: duvelisib -0.759
inactive: crizotinib -0.307 | [2] 0.058 | [3] -0.043 | gandotinib -0.281 | tozasertib -0.126 | [4] 0.108 | doramapimod 0.032 | ispinesib -0.053

PCBP2 (UniProt F8VZX2)
inactive: crizotinib -0.273 | [3] 0.234 | duvelisib -0.147 | [4] 0.065 | doramapimod -0.107 | ispinesib -0.124

POLB (UniProt P06746)
inactive: [1] -0.078 | [2] -0.003 | [3] 0.036 | duvelisib -0.178 | gandotinib 0.081 | tozasertib 0.077 | [4] -0.045 | ispinesib -0.1

PSD3 (UniProt Q9NYI0)
Sequence of UniProt Q9NYI0 (Q9NYI0 whole entry, looked up): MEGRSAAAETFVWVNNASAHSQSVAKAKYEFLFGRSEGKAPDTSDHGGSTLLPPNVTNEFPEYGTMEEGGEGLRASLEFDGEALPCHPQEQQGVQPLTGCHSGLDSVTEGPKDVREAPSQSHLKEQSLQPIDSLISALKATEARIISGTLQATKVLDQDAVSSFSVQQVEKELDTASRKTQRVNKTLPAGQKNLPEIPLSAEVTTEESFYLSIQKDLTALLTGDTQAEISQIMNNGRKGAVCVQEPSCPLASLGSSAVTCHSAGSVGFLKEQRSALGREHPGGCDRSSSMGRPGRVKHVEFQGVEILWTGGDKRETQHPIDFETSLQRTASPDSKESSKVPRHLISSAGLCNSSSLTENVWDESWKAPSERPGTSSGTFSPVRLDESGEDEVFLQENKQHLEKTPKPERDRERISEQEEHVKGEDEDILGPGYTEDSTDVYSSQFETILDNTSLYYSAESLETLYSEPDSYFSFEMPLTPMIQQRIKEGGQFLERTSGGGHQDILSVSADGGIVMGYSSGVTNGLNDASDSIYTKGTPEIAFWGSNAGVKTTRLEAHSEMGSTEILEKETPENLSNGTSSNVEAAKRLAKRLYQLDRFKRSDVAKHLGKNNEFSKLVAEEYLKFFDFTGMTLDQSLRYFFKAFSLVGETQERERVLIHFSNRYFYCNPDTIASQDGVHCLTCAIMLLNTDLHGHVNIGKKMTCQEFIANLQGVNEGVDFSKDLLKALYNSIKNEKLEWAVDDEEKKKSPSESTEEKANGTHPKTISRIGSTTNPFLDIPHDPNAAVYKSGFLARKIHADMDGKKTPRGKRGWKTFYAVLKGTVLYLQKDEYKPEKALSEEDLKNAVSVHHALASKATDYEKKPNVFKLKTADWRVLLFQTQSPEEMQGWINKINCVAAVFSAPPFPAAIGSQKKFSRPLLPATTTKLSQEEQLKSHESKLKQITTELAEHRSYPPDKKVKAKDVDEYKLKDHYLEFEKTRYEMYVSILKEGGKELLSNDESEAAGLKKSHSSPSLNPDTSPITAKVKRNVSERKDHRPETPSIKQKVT
inactive: crizotinib 0.071 | [3] -0.047 | doramapimod -0.02 | ispinesib -0.075

POLR2E (UniProt P19388)
inactive: crizotinib 0.112 | [2] -0.027 | [3] 0.14 | duvelisib -0.001 | gandotinib 0.157 | tozasertib 0.02 | [4] 0.089 | doramapimod -0.078 | ispinesib -0.058

PSMC3 (UniProt E9PLG2)
inactive: [1] 0.206 | crizotinib 0.168 | [2] 0.101 | duvelisib 0.245 | tozasertib -0.288 | [4] -0.101 | doramapimod -0.058

PSMC1 (UniProt G3V4X1)
inactive: [3] 0.099 | gandotinib 0.066

PPP1R12C (UniProt Q9BZL4)
Sequence of UniProt Q9BZL4 (Q9BZL4 whole entry, looked up): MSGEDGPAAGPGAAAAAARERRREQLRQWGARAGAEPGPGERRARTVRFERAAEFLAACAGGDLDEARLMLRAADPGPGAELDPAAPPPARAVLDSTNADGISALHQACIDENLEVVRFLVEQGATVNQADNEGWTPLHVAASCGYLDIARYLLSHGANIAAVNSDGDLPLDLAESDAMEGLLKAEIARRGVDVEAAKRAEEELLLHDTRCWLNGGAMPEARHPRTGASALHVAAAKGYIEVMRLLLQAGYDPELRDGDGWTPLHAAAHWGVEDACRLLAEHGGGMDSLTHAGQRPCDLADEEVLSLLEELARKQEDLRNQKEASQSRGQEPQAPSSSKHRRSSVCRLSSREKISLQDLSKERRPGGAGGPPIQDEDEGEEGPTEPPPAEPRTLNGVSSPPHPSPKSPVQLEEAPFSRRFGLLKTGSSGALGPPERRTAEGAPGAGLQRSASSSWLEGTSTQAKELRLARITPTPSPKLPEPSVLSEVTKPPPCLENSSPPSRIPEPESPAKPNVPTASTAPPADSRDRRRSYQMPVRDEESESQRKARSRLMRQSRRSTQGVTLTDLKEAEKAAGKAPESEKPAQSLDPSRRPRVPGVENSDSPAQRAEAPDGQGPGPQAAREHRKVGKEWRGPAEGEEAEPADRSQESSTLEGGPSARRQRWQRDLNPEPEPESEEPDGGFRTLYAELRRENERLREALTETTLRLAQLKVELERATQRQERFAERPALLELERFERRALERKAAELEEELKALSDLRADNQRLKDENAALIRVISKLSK
inactive: [1] -0.016 | [2] -0.198 | duvelisib -0.011 | gandotinib -0.001 | tozasertib 0.091 | [4] 0.018 | ispinesib -0.009

PPP2R5C isoform 2 (UniProt Q13362)
Sequence of UniProt Q13362 (Q13362 whole entry, looked up): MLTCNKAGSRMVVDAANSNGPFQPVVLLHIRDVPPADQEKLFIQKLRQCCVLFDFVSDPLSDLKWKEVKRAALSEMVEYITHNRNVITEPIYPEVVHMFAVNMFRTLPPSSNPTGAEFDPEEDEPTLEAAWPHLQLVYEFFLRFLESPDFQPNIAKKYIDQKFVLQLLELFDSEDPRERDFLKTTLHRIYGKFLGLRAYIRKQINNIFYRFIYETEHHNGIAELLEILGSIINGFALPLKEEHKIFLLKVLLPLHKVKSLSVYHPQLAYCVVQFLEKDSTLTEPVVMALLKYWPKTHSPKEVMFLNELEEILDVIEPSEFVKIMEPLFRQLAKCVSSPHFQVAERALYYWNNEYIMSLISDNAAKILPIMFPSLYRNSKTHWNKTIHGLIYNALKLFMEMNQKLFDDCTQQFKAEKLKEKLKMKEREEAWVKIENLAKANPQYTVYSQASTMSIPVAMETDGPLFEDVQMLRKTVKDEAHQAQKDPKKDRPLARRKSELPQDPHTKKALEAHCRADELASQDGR
inactive: crizotinib 0.243 | doramapimod 0.052 | ispinesib 0.023

PTK2B (UniProt Q14289)
inactive: [1] -0.029 | [2] -0.03 | [3] 0.234 | duvelisib 0.182 | gandotinib -0.03 | tozasertib -0.067 | [4] 0.016 | ispinesib -0.233

PMS2CL (UniProt Q68D20)
inactive: [2] -0.091 | ispinesib 0.105

PI4K2B (UniProt Q8TCG2)
active: ispinesib -0.355
inactive: [1] 0.06 | crizotinib -0.184 | [3] 0.118 | duvelisib 0.132 | gandotinib -0.045 | tozasertib -0.168 | [4] -0.016 | doramapimod 0.01

PLCXD1 (UniProt Q9NUJ7)
inactive: ispinesib -0.145

PSMA3 (UniProt G3V4X5)
inactive: crizotinib -0.277 | doramapimod 0.149 | ispinesib -0.081

PIGH (UniProt Q14442)
Sequence of UniProt Q14442 (Q14442 whole entry, looked up): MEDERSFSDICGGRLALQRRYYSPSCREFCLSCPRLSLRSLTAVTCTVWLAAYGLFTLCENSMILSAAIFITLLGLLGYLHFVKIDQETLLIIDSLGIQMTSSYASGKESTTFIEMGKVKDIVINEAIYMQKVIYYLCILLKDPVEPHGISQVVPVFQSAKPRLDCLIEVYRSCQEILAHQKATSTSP
inactive: crizotinib -0.037 | [2] -0.012 | [3] -0.179 | duvelisib -0.034 | gandotinib 0.036 | tozasertib 0 | [4] 0.04 | doramapimod -0.062 | ispinesib 0.033

PSMD8 (UniProt K7EK21)
inactive: [3] 0.485

PCF11 (UniProt O94913)
inactive: crizotinib -0.137 | [3] 0.211 | gandotinib -0.149 | doramapimod 0.051 | ispinesib -0.533

PCNX1 (UniProt Q96RV3)
inactive: [2] 0.257 | tozasertib 0.071

PRKD2 (UniProt M0R346)
inactive: [1] -0.025 | [2] 0.241 | gandotinib 0.109

PAN2 (UniProt Q504Q3)
inactive: duvelisib -0.032 | [4] 0.299

PDE4DIP (UniProt E9PS60)
inactive: crizotinib -0.225 | [3] 0.212 | doramapimod 0.102

PHRF1 (UniProt Q9P1Y6)
inactive: ispinesib -0.296

PIAS4 (UniProt Q8N2W9)
Sequence of UniProt Q8N2W9 (Q8N2W9 whole entry, looked up): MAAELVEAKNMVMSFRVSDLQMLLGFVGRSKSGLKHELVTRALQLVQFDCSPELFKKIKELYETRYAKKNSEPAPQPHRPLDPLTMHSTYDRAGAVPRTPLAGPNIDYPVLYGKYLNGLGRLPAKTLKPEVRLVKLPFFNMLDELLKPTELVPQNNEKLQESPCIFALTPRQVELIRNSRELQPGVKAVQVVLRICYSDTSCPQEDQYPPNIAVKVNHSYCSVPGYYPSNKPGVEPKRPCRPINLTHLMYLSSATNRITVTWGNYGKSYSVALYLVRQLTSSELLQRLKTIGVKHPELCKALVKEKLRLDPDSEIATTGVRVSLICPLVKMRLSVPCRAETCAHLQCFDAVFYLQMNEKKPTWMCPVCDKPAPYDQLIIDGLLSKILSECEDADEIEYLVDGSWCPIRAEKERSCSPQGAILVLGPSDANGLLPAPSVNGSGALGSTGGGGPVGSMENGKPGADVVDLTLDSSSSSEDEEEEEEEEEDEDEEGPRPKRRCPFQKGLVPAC
inactive: crizotinib -0.178 | [2] 0.047 | duvelisib 0.036 | gandotinib -0.013 | tozasertib -0.009 | [4] 0.021 | doramapimod 0.061 | ispinesib -0.278

PIM1 isoform 2 (UniProt P11309)
inactive: gandotinib -0.084

PMVK (UniProt Q15126)
Sequence of UniProt Q15126 (Q15126 whole entry, looked up): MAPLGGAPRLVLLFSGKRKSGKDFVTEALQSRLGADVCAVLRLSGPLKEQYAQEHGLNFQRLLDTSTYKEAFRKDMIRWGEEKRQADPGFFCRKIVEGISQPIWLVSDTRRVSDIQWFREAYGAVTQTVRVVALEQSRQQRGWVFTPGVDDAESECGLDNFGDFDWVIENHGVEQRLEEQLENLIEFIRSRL
inactive: [1] 0.088 | [2] 0.02 | [3] 0.083 | duvelisib -0.055 | tozasertib -0.186 | [4] 0.333
active: gandotinib -0.705

PRR14L (UniProt Q5THK1)
inactive: [3] -0.072 | gandotinib -0.084 | tozasertib -0.247

PDE4A (UniProt P27815)
inactive: crizotinib 0.055 | [2] -0.102 | [3] -0.171 | tozasertib 0.027 | doramapimod 0.065 | ispinesib -0.098

PPP2R5B (UniProt Q15173)
inactive: duvelisib 0.16 | gandotinib -0.277 | [4] -0.002

PTEN isoform 2 (UniProt P60484)
Sequence of UniProt P60484 (P60484 whole entry, looked up): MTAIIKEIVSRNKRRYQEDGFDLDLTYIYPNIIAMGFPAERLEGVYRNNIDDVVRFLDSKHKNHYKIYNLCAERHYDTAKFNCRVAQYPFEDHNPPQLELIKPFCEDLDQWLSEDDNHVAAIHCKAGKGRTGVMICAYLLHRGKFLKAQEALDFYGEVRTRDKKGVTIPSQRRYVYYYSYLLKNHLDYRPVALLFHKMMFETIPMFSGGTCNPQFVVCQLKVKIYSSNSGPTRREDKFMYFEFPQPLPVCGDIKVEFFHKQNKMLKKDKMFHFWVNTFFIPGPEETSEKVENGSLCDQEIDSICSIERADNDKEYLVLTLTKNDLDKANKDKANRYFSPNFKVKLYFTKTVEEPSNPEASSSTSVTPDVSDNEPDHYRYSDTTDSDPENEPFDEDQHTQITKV
inactive: crizotinib 0.077 | gandotinib 0.312 | doramapimod 0.001 | ispinesib 0.024

PTPA (UniProt A6PVN8)
inactive: [1] -0.116 | [2] 0.083 | [3] 0.1 | duvelisib -0.002 | gandotinib -0.048 | tozasertib -0.069 | [4] -0.203 | ispinesib -0.04

PUF60 isoform 2 (UniProt Q9UHX1)
inactive: [3] -0.591 | duvelisib 0.163 | tozasertib 0.193 | [4] 0.04 | ispinesib 0.173

PNPLA4 (UniProt P41247)
active: crizotinib -0.651 | doramapimod 0.895
inactive: [1] 0.319 | [3] 0.559 | duvelisib -0.095 | tozasertib -0.005 | [4] 0.117 | ispinesib -0.093

PSMA3 (UniProt H0YJ03)
inactive: crizotinib 0.081 | [3] 0.099 | duvelisib 0.092 | tozasertib -0.049 | [4] -0.07 | doramapimod 0.072 | ispinesib -0.213

PRKD3 (UniProt O94806)
inactive: [1] -0.132 | crizotinib -0.292 | [3] -0.189 | duvelisib 0.033 | gandotinib 0.092 | [4] 0.039 | doramapimod -0.088 | ispinesib -0.237
